# Experimental data from the supplement of paper PMC6089552.
# About 300 (9.4%) of roughly 3,200 compounds showed activity. This excerpt belongs to a sample that is enriched for actives. Unmarked numbers belong to inactive results.
# Test system: A673/TR/shEF
# Assay: cell viability (LOESS-normalised, relative to median of negative controls) (log2 ratio); higher = more viable cells (less compound effect), active = hit call of the paper (over 3 MAD below the median)
# Details: treatment time: 72 h
# How it was run: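 A673/TR/shEF Ewing sarcoma cells were plated at 1,500 per well in 384-well plates and cultured with or without doxycycline, added 24 h before compounds, to induce EWS-FLI1 shRNA knockdown. Library compounds at two or more concentrations, alongside DMSO controls, were applied for three days. Cell viability was measured by CellTiter-Glo luminescence on an Envision reader. Readings were LOESS-corrected per plate, divided by the median of negative controls and log2-transformed, and hits were wells lying at least three median absolute deviations from the median of all screened wells.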
# [1] = 0.25 µM, library screen: screen1, EWS-FLI1 expression: high (no doxycycline)
# [2] = 0.25 µM, library screen: screen1, EWS-FLI1 expression: low (doxycycline-induced shRNA knockdown)
# [3] = 2.5 µM, library screen: screen1, EWS-FLI1 expression: high (no doxycycline)
# [4] = 2.5 µM, library screen: screen1, EWS-FLI1 expression: low (doxycycline-induced shRNA knockdown)
# [5] = 0.25 µM, library screen: screen2, EWS-FLI1 expression: high (no doxycycline)
# [6] = 0.25 µM, library screen: screen2, EWS-FLI1 expression: low (doxycycline-induced shRNA knockdown)
# [7] = 2.5 µM, library screen: screen2, EWS-FLI1 expression: high (no doxycycline)
# [8] = 2.5 µM, library screen: screen2, EWS-FLI1 expression: low (doxycycline-induced shRNA knockdown)
# [9] = 0.103 µM, library screen: screen3, EWS-FLI1 expression: high (no doxycycline)
# [10] = 0.103 µM, library screen: screen3, EWS-FLI1 expression: low (doxycycline-induced shRNA knockdown)
# [11] = 0.308 µM, library screen: screen3, EWS-FLI1 expression: high (no doxycycline)
# [12] = 0.308 µM, library screen: screen3, EWS-FLI1 expression: low (doxycycline-induced shRNA knockdown)
# [13] = 0.926 µM, library screen: screen3, EWS-FLI1 expression: high (no doxycycline)
# [14] = 0.926 µM, library screen: screen3, EWS-FLI1 expression: low (doxycycline-induced shRNA knockdown)
# [15] = 2.8 µM, library screen: screen3, EWS-FLI1 expression: high (no doxycycline)
# [16] = 2.8 µM, library screen: screen3, EWS-FLI1 expression: low (doxycycline-induced shRNA knockdown)
# [17] = 8.3 µM, library screen: screen3, EWS-FLI1 expression: high (no doxycycline)
# [18] = 8.3 µM, library screen: screen3, EWS-FLI1 expression: low (doxycycline-induced shRNA knockdown)
# [19] = 25 µM, library screen: screen3, EWS-FLI1 expression: high (no doxycycline)
# [20] = 25 µM, library screen: screen3, EWS-FLI1 expression: low (doxycycline-induced shRNA knockdown)
compound,measurement,setting,value
CC1=C(C(=O)OC2CCCC2)C(c2coc3ccccc3c2=O)C2=C(CCCC2=O)N1 (stereo not given),cell viability (log2),[1],0.0306
same,cell viability (log2),[2],0.112
same,cell viability (log2),[3],0.0744
same,cell viability (log2),[4],0.0338
Cc1cc(=O)c2c(o1)-c1c(cc(O)c(O)c1C(=O)O)OC2,cell viability (log2),[1],0.0145
same,cell viability (log2),[2],0.0255
same,cell viability (log2),[3],0.0451
same,cell viability (log2),[4],0.0692
N[C@@H](CC(=O)O)C(=O)O,cell viability (log2),[5],-0.146 (active)
same,cell viability (log2),[6],0.087
same,cell viability (log2),[7],0.0127
same,cell viability (log2),[8],0.00419
N[C@@H](CCC(=O)O)C(=O)O,cell viability (log2),[5],0.193
same,cell viability (log2),[6],0.073
same,cell viability (log2),[7],0.108
same,cell viability (log2),[8],0.15
N[C@H](CO)C(=O)O,cell viability (log2),[5],0.128
same,cell viability (log2),[6],0.103
same,cell viability (log2),[7],0.162
same,cell viability (log2),[8],0.112
CNc1ccccc1C(=O)N1CCc2c([nH]c3ccccc23)C1=O,cell viability (log2),[1],0.0191
same,cell viability (log2),[2],-0.0744
same,cell viability (log2),[3],0.0945
same,cell viability (log2),[4],0.0188
COC1[C@H](O)[C@@H](O)C(O)[C@H](O)[C@H]1O (stereo not given in full),cell viability (log2),[1],0.0827
same,cell viability (log2),[2],0.0562
same,cell viability (log2),[3],0.177
same,cell viability (log2),[4],0.115
CC(=O)O[C@H]1CC[C@]2(C)[C@H]3C(=O)C=C4[C@@H]5C[C@@](C)(C(=O)O)CC[C@]5(C)CC[C@@]4(C)[C@]3(C)CC[C@H]2C1(C)C,cell viability (log2),[1],0.0602
same,cell viability (log2),[2],0.011
same,cell viability (log2),[3],0.129
same,cell viability (log2),[4],0.0507
CO[C@@H](C(=O)N1Cc2[nH]nc(NC(=O)c3ccc(N4CCN(C)CC4)cc3)c2C1)c1ccccc1,cell viability (log2),[9],-0.25 (active)
same,cell viability (log2),[10],0.0472
same,cell viability (log2),[11],-0.418 (active)
same,cell viability (log2),[12],-0.0579
same,cell viability (log2),[13],-0.596 (active)
same,cell viability (log2),[14],-0.134 (active)
same,cell viability (log2),[15],-0.679 (active)
same,cell viability (log2),[16],-0.355 (active)
same,cell viability (log2),[17],-0.794 (active)
same,cell viability (log2),[18],-0.46 (active)
same,cell viability (log2),[19],-1.13 (active)
same,cell viability (log2),[20],-1.21 (active)
O=C(Nc1cccc(C(=O)Nc2ccc(S(=O)(=O)O)c3cc(S(=O)(=O)O)cc(S(=O)(=O)O)c23)c1)Nc1cccc(C(=O)Nc2ccc(S(=O)(=O)O)c3cc(S(=O)(=O)O)cc(S(=O)(=O)O)c23)c1,cell viability (log2),[5],0.11
same,cell viability (log2),[6],0.117
same,cell viability (log2),[7],0.167
same,cell viability (log2),[8],0.0855
O=C(Nc1cc(C(=O)Nc2ccc(S(=O)(=O)O)c(S(=O)(=O)O)c2)cc(C(=O)Nc2ccc(S(=O)(=O)O)c(S(=O)(=O)O)c2)c1)Nc1cc(C(=O)Nc2ccc(S(=O)(=O)O)c(S(=O)(=O)O)c2)cc(C(=O)Nc2ccc(S(=O)(=O)O)c(S(=O)(=O)O)c2)c1,cell viability (log2),[5],0.215
same,cell viability (log2),[6],0.101
same,cell viability (log2),[7],0.0469
same,cell viability (log2),[8],0.125
Cc1ccc(C(=O)Nc2ccc(S(=O)(=O)O)c3cc(S(=O)(=O)O)cc(S(=O)(=O)O)c23)cc1NC(=O)c1cccc(NC(=O)Nc2cccc(C(=O)Nc3cc(C(=O)Nc4ccc(S(=O)(=O)O)c5cc(S(=O)(=O)O)cc(S(=O)(=O)O)c45)ccc3C)c2)c1,cell viability (log2),[1],0.152
same,cell viability (log2),[2],0.0138
same,cell viability (log2),[5],-2.98 (active)
same,cell viability (log2),[6],-2.91 (active)
same,cell viability (log2),[3],0.0749
same,cell viability (log2),[4],0.0704
same,cell viability (log2),[7],-3.46 (active)
same,cell viability (log2),[8],-3.2 (active)
OCCN(C(=S)Nc1ccc2nccnc2c1)c1ccccc1,cell viability (log2),[1],0.0686
same,cell viability (log2),[2],0.0667
same,cell viability (log2),[3],0.0818
same,cell viability (log2),[4],0.102
CC12CCC3c4ccc(OC(=O)c5ccccc5)cc4CCC3C1CCC2=O (stereo not given),cell viability (log2),[1],-0.000312
same,cell viability (log2),[2],0.0356
same,cell viability (log2),[3],0.0819
same,cell viability (log2),[4],0.000425
Cc1cc(OC(=O)c2c(C)cc(O)cc2O)cc(O)c1C(=O)O,cell viability (log2),[1],0.0848
same,cell viability (log2),[2],-0.00358
same,cell viability (log2),[3],0.0665
same,cell viability (log2),[4],0.0394
CCCCC1C(=O)N(c2ccccc2)N(c2ccc(O)cc2)C1=O (stereo not given),cell viability (log2),[1],0.139
same,cell viability (log2),[2],0.0945
same,cell viability (log2),[3],-0.129 (active)
same,cell viability (log2),[4],0.2
O=C1C(CC[S+]([O-])c2ccccc2)C(=O)N(c2ccccc2)N1c1ccccc1 (stereo not given),cell viability (log2),[1],0.123
same,cell viability (log2),[2],0.158
same,cell viability (log2),[3],0.184
same,cell viability (log2),[4],0.139
CCCCC1C(=O)N(c2ccccc2)N(c2ccccc2)C1=O,cell viability (log2),[9],0.0537
same,cell viability (log2),[10],0.0214
same,cell viability (log2),[1],0.128
same,cell viability (log2),[2],0.109
same,cell viability (log2),[5],0.0899
same,cell viability (log2),[6],0.0435
same,cell viability (log2),[11],0.172
same,cell viability (log2),[12],0.159
same,cell viability (log2),[13],0.0763
same,cell viability (log2),[14],0.0956
same,cell viability (log2),[3],0.118
same,cell viability (log2),[4],0.1
same,cell viability (log2),[7],0.084
same,cell viability (log2),[8],0.0326
same,cell viability (log2),[15],0.137
same,cell viability (log2),[16],0.112
same,cell viability (log2),[17],0.169
same,cell viability (log2),[18],0.123
same,cell viability (log2),[19],0.117
same,cell viability (log2),[20],0.141
